# Most compounds without a hit are left out; they make up all but 10% or so of the library.
# BAZ2B inh: BAZ2B (human) inhibition. Q9UIF8. AlphaScreen BAZ2B-H3K14Ac peptide displacement. Potency, µM (titrated, usually from 114 µM), without a hit: top-dose activity change, negative = inhibition, hits mostly inhibitors. 360,000 compounds, 4.4% hits; also: % is scaled to controls: 0 for no effect and ±100 for the full control effect; nearly all actives have a fitted effect of over 60% in size
#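 Compounds, titrated to a top concentration of 110 uM, were incubated 30 min at room temperature with preformed BAZ2B/acetyl-K14 H3 peptide complex (50 nM each). Proximity signal was measured by AlphaScreen after 20 min with beads.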
# G9a block: inhibitors of human histone lysine methyltransferase G9a; G9a H3K9 monomethylation, AlphaScreen, 2 h; Potency, µM (series often up to 102 µM), for the others: at the highest dose activity, negative = inhibition, hits mostly inhibitors; 350,000 compounds, 8.8% hits; AID 504332; also: % is scaled to controls: 0 for no effect and ±100 for the full control effect; nearly all actives have a fitted effect of over 75% in size
#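 AlphaScreen detection with an anti-monomethyl H3K9 antibody quantified product after a 2 h room-temperature reaction containing 500 nM biotinylated H3K9 peptide, 20 µM SAM and 20 nM enzyme, which had been preincubated 15 min with compound.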
# JMJD2A Tudor: blocks the human JMJD2A Tudor domain | AlphaScreen JMJD2A-Tudor / H3K4me3 peptide binding | Potency, µM (series often up to 114 µM), without a hit: top-dose activity change, negative = inhibition, actives largely listed as inhibitors | 390,000 compounds, 4.4% hits; also: % is scaled to controls: 0 for no effect and ±100 for the full control effect; nearly all actives have a fitted effect of over 50% in size
# GLS inh: blocks human kidney-isoform glutaminase activity; O94925; GLS enzymatic activity, qHTS titration; Potency, µM (doses to about 45.5 µM), inactives show top-dose activity change, negative = inhibition, actives largely listed as inhibitors; 410,000 compounds, 0.21% hits; AID 624170; also: % is scaled to controls: 0 for no effect and ±100 for the full control effect
#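 Coupled fluorescence readout: glutamate oxidase/HRP/Amplex Red detect glutamate formed by hKGA from L-glutamine (1 mM solution added). Buffer 45 mM KH2PO4 pH 8.2, 0.02% Tween-20; reads at t0 and 30 min RT.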
# HP1b chromo inh: blocks HP1-beta chromodomain binding to methylated histone tails; P83916; AlphaScreen HP1-beta / biotin-H3K9me3 peptide binding; Potency, µM (doses to about 114 µM), without a hit: at the top dose activity change, negative = inhibition, usual class: inhibitors; 390,000 compounds, 0.56% hits; also: nearly all actives have a fitted effect of over 70% in size
#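 Compound inhibition of the preformed complex between 50 nM HP1-beta and 50 nM biotinylated H3K9me3 peptide was read by AlphaScreen. Buffer was PBS pH 7.4 with 0.01% Tween-20. Incubations ran 30 min at room temperature, with 10 ug/mL donor/acceptor beads.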
# Starred values were filed as active, the others as inactive; ? = inconclusive; · = no result shown; [ ] = another dose, or the depositor's remark. Calls follow the shape of the dose curve; as a rule, active = well fitted curve in the direction sought with a large enough effect; inconclusive = small, poorly fitted or top-dose-only effect, or another doubt; inactive = no such curve, though single readings can be large; an effect the other way counts as inactive or inconclusive. Potency is read from the fitted curve at half-maximal effect.
SMILES,BAZ2B inh,G9a block,JMJD2A Tudor,GLS inh,HP1b chromo inh
CCOC(=O)c1c(NC(C)=O)sc(C(=O)NC2CCCC2)c1C,5%,-4%,-13%,11%,-3%
Cc1cccc(-n2c(C)cc(C(=S)N3CCOCC3)c2C)c1C,-24%,?,?,-10%,?
CSc1ccc2c(c1)N(CC[C@H]1CCCCN1C)c1ccccc1S2,·,11µM*,·,·,·
COc1ccc2cc(C(c3nnnn3C(C)(C)C)N3CCc4ccccc4C3)c(=O)[nH]c2c1 (stereo not drawn),-27%,?,·,·,·
CN(C)c1ccc(NC(=O)COC(=O)Cn2nnc3ccccc32)cc1,-36%,40µM*,-27%,39%,-6%
CCOCCCn1c(SCC(=O)Nc2ccccc2Cl)nc2c(oc3ccccc32)c1=O,4%,2%[59 µM],0%,-10%,27%
CCC(C)[C@H](NC(=O)N1CC(=O)Nc2ccccc21)C(=O)NC(C)CCc1ccccc1 (stereo partly drawn),?,?,-12%,-4%,39%
COC(=O)c1ccc(CNC(=O)c2c3c(nc4ccccc24)CCN(Cc2ccccc2)C3)cc1,-1%,?,-29%,-1%,37%
CN(C=[N+](C)C)c1cccc2c1C(=O)c1ccccc1C2=O,18µM*,?,45µM*,-5%,16µM*
Cc1cccc(NC(=O)C2CCCN(S(=O)(=O)c3ccc4c(c3)oc(=O)n4C)C2)c1C (stereo not drawn),-3%,2%[59 µM],-19%,2%,23%
N#Cc1c(-c2ccncc2)c2c([nH]c1=S)CCCC2,?,2.2µM*,2.2µM*,-9%,-30%
Cc1ccc(NS(=O)(=O)c2ccc3[nH]c4c(c3c2)CCCCCC4)cc1Cl,-24%,-33%[59 µM],?,2%,22%
CC(NC(=O)C(=O)N1CCCCC1)C(c1cccs1)N1CCN(c2ccc(F)cc2)CC1 (stereo not drawn),?,?,-30%,11%,15%
COc1cc(C(=O)OCC(=O)N2CCC(Cc3ccccc3)CC2)cc(OC)c1OC,6%,8.9µM*,-2%,-4%,40%
O=C(O)c1cccc(Nc2nc(-c3ccc([N+](=O)[O-])cc3)nc3ccccc23)c1,56µM*,?,-30%,-11%,12%
COc1ccc(C2c3[nH]c4ccccc4c3CCN2C(=O)c2cn3ccccc3n2)c(F)c1 (stereo not drawn),22µM*,·,?,-1%,-5%
COc1cc(NC(=S)NCCc2c[nH]c3ccccc23)c(OC)cc1Cl,?,45µM*,?,15%,?
COc1cccc(N=c2oc3cc(O)ccc3cc2C(=O)NCC2CCCO2)c1 (stereo not drawn),35µM*,-10%,-35%,20%,8%
O=C(Nc1nnc(C2CC2)s1)C1Cc2ccccc2CN1S(=O)(=O)c1cccs1 (stereo not drawn),-4%,-6%[59 µM],-15%,-1%,31%
Cc1c(C(=O)Nc2ccncc2)sc2nc(-c3ccc(F)cc3)cn12,-3%,40µM*,-13%,-6%,44%
COc1ccc(CNC(=O)c2cccc(N(C)C)c2)cc1,?,7.1µM*,-29%,41%,37%
CCC(CC)c1nnc(NC(=O)CN2C(=O)c3ccccc3C2=O)s1,-16%,45µM*,-1%,-14%,7%
Nc1nc(N)nc(-c2cc(O)ccc2O)n1,6%,13%[0.501 µM],-20%,-13%,38%
CCn1c(CCNC(=O)c2ccc(Cl)cc2)nnc1SCC(=O)NC1CCCC1,-7%,35%[12.7 µM],-6%,-14%,30%
O=C(C[n+]1ccc(-c2nnc3n2CCCCC3)cc1)c1ccc(Cl)cc1,-1%,·,-13%,2%,43%
SMILES,BAZ2B inh,G9a block,JMJD2A Tudor,GLS inh,HP1b chromo inh
COc1cc(/C=N/NC(=O)c2cccc(S(=O)(=O)N3CCCC3)c2)cc(OC)c1O,10%,14µM*,-10%,30%,14%
COc1cc(C(=O)NCCCNC(=O)c2cc(OC)c(OC)c(OC)c2)cc(OC)c1OC,·,·,-11%,-2%,40%
O=P(c1ccccc1)(c1ccccc1)c1nc(-c2ccc(Cl)cc2)oc1N1CCOCC1,45µM*,?,?,-17%,-30%
Clc1ccccc1N=Nc1ccccn1,·,·,?,-9%,-21%
COc1ccc(Cc2n[nH]c(=S)n2-c2cc(C)ccc2C)cc1OC,·,·,·,2%,·
CCN1CCc2c(C#N)c(NCc3ccccc3)nc(N(CC)CC)c2C1,?,50µM*,?,7%,-14%
CCc1nnc(NC(=O)Cc2c[nH]c3ccccc23)s1,-20%,45µM*,-8%,1%,19%
N#Cc1cc(-c2ccccc2)nn1-c1ccccc1,?,?,8.9µM*,-10%,25µM*
CC(Sc1ccc2ccccc2n1)C(=O)O (stereo not drawn),2%,50µM*,-11%,18%,25%
O=c1/c(=C\c2ccc(O)cc2)sc2nc(-c3ccccc3)c(-c3ccccc3)n12,?,?,-18%[11.4 µM],2%,50%
O=C(NCCc1cccc(Cl)c1)c1ccc(OC2CCN(Cc3ccccn3)CC2)cc1,?,-4%[12.7 µM],-29%,-6%,-3%
CCCNS(=O)(=O)c1cc(CN2C(=O)c3cccnc3C2=O)ccc1OC,?,-8%,89µM*,2%,8%
Cc1coc2c1C(=O)C(=O)c1c-2ccc2c(C)cccc12,35µM*,?,35µM*,5%,?
CCOC(=O)N1CCC(NC(=O)CN(c2ccc(C(C)C)cc2)S(=O)(=O)c2c(C)nn(C)c2C)CC1,-11%,-2%,-9%,-1%,34%
CSc1cccc(NC(=S)N2CCCN(Cc3cccc(Cl)c3)C2)c1,25µM*,5%[59 µM],?,12%,0%
Cc1ccc(CN(C(=O)c2cccs2)C2CCS(=O)(=O)C2)cc1 (stereo not drawn),-19%,1%,7%,0%,30%
Cc1ccc(/C=C/S(=O)(=O)NCCC(=O)NCc2ccccc2F)cc1,·,·,3%,-11%,17%
Cn1c(=O)c2c(nc(N/N=C/c3ccncc3)n2Cc2ccccc2)n(C)c1=O,0%,-2%,-22%,13µM*,26%
Cc1ccc(NC(=O)C(OC(=O)c2ccc(O)cc2)c2ccccc2)cc1Cl (stereo not drawn),-8%,71µM*,-12%,-8%,56%
CN1CCN(c2ncc3c(n2)CCN(Cc2cc(Br)cs2)C3)CC1,?,?,56µM*,7%,-2%
O=C(NC1CCCCC1)N1CCC(n2cnc3ccccc32)CC1,?,56µM*,56µM*,9%,20%
O=C(NCc1ccco1)c1nn2c(C(F)(F)F)cc(-c3cccs3)nc2c1Br,?,50µM*,-26%,14%,18%

# High-throughput results (PubChem)
